High-throughput results (PubChem BioAssay)
Methyltransferases: Primary Screen for Target Class Profiling of Small Molecule Inhibitors of Methyltransferases; AID 1745853, 2022; purified enzyme, MTase-Glo SAH luminescence; stronger effect = lower value; 3.9% of 25,000 active; calls only at 40 µM; call rule not given here
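Each enzyme was assayed with SAM and its substrate. SAH formation detected by MTase-Glo luminescence; single-point 40 uM screen[…].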
MTase-Glo counter: counter-screen for methyltransferase inhibitors: coupling enzymes without methyltransferase | 6% of 180 active | Potency, µM (series often up to 57.3 µM), inactives show at the top dose activity change, negative = inhibition, actives largely listed as inhibitors | MTase-Glo coupled enzymes, SAH conversion luminescence, no MTase | shares compounds with Methyltransferases | AID 1745851; active = well fitted inhibition curve with a large enough effect; inconclusive = small, poorly fitted or top-dose-only effect; note: potency is the fitted concentration of half-maximal effect
Numbers without * were called inactive; i = inactive; ? = inconclusive; + = active, no number; [ ] = dose if it differs, or a comment. Shown is part of a subset that was picked to be rich in hits. % is set by controls: 0 for no effect and ±100 for the full control effect.

SMILES | Methyltransferases | others
COc1ccccc1CNC(=O)C1(C)Cn2cnc(C(=O)N3CCCC3)c2C(=O)N1C1CC1 (stereo not drawn) | i
C=C1C(=O)O[C@H]2[C@H]1[C@@H](OC(=O)/C(C)=C\C)C[C@]1(C)O[C@@H]1[C@H]1O[C@H]1C(=C)[C@H]2O | i
NCCCNc1ccc(Nc2nccc(Nc3cc(C4CC4)[nH]n3)n2)cc1 | +
O=[S+]1([O-])NC2(CCN(Cc3ccccc3C(F)(F)F)C2)CNc2ccccc21 (stereo not drawn) | i
CC(NS(=O)(=O)c1ccc(Cl)c(-c2nnc(-c3ccccc3)o2)c1)C(=O)O (stereo not drawn) | i
CC(=O)NC(Cc1ccccc1)C(=O)NC(C(=O)O)C(C)C (stereo not drawn) | i
CCc1cc2c(cc3n2CC(C)(C(=O)NC2CCCCCC2)N(Cc2ccccn2)C3=O)s1 (stereo not drawn) | i
COc1ncccc1-c1cc2c(ccn2CC2CCN([S+](C)(=O)[O-])CC2)c(N2CCOCC2)n1 | + | MTase-Glo counter=-0.8%
COc1ccc(C(=O)N(Cc2ccccc2)S(=O)(=O)c2ccc3c(c2)n(C)c(=O)n3C)cc1 | i
COc1ccc(S(=O)(=O)NCc2nc(-c3ccc(OC)c(OC)c3)no2)cc1 | i
CC(C)c1cc2n(n1)CC(C)(C(=O)NC1CCCCCC1)N(Cc1ccccc1Cl)C2=O (stereo not drawn) | i
O=C1c2cc3sccc3n2CC(C(=O)NC2CCCCCCC2)(c2ccccc2)N1Cc1ccccc1 (stereo not drawn) | i
Cc1ccc(NC(=O)c2ccc(CN3CCNCC3)cc2)cc1Nc1nccc(-c2cccnc2)n1 | i
c1ccc(-c2cc3c(cn2)NCCN(CC2CC2)C3)cc1 | + | MTase-Glo counter=2.8%[114 µM]
CC1(C(=O)NC2CCCCCCC2)Cn2c(cc3sccc32)C(=O)N1CCCc1ccccc1 (stereo not drawn) | i
COc1ccccc1NC(=O)Cn1nc2n(CCC(C)C)c(=O)c3ccccc3n2c1=O | i
Oc1ccc(NCCN2CCCC2)cc1 | + | MTase-Glo counter=-5.7%[114 µM]
Cc1ccc(C(=O)C(C)n2nc3n(CC(C)C)c(=O)c4ccc(C(=O)NCC(C)C)cc4n3c2=O)cc1C (stereo not drawn) | i
COc1ccc(NC(=O)c2ccc3c(c2)N(C(=O)c2ccc(OC)cc2)CC3)cc1 | i
COc1ccccc1CN1C(=O)c2cc3sccc3n2CC1(C)C(=O)NC1CCCC1 (stereo not drawn) | i
CCOc1ccc(CN2C(=O)c3cc4sccc4n3CC2(C)C(=O)NC2CCC(C)CC2)cc1 (stereo not drawn) | i
CC1=C2C[C@@]3(C)C(CCC[C@@H]3C)C(O)C2OC1=O (stereo partly drawn) | i
COc1ccc(OC)c(CN2CCNc3cc(-c4ccnc(C)c4)ncc3C2)c1 | + | MTase-Glo counter=4.5%[85.7 µM]
Cc1cccc(Cn2nc3n(CC(C)C)c(=O)c4ccc(C(=O)NC5CCCC5)cc4n3c2=O)c1 | i
Nc1ncnc2c1ncn2C1CCCC1 | i
SMILES | Methyltransferases | others
CC1(C(=O)NC2CCCC2)Cn2c(cc3ccccc32)C(=O)N1Cc1cccc(F)c1 (stereo not drawn) | i
CC1(C(=O)NCc2ccccc2)Cn2c(cc3ccccc32)C(=O)N1C1CCN(Cc2ccccc2)CC1 (stereo not drawn) | i
COc1cccc(C(=O)NC2CCN(c3cc(-c4cccs4)[nH]n3)CC2)c1OC | i
CCc1cc2c(cc3n2CC(C)(C(=O)NC2CCC(C)CC2)N(Cc2ccccc2OC)C3=O)s1 (stereo not drawn) | i
CN1CCN(C)c2cnc(-c3cnn(Cc4ccccc4)c3)cc2C1 | + | MTase-Glo counter=4.3%[85.7 µM]
CCCn1c(=O)c2ccc(Cl)cc2n2c(SCC(=O)Nc3cccc(C)c3)nnc12 | i
O=C(Nc1ccc2c(N3CCCC3)ncnc2c1)c1cc(F)ccc1Cl | + | MTase-Glo counter=-1.7%
Cc1ccc(Cn2c(=O)c3ccccc3n3c(CCC(=O)Nc4ccccc4)nnc23)cc1 | i
COc1cccc(CN2C(=O)c3ccc(-c4ccco4)n3CC2(C)C(=O)NC2CCCCC2C)c1 (stereo not drawn) | i
COc1ccc(-c2[nH]ncc2CN2CC[C@H]3CC[C@@H](C2)N3)cc1 | + | MTase-Glo counter=-1.8%
CCc1cccc(NC(=O)Cn2c(=O)oc3cc(S(=O)(=O)N4CCCCC4)ccc32)c1 | i
CCCCNC(=O)CCc1nnc2n(CCc3ccccc3)c(=O)c3ccccc3n12 | i
O=C(C1COc2cc(S(=O)(=O)NCCN3CCOCC3)ccc2O1)N1CCOCC1 (stereo not drawn) | i
CC(C)CCNC(=O)C1c2c(n(C)c3ccccc23)SCC(=O)N1c1ccc(F)cc1 (stereo not drawn) | i
COc1ccccc1CCN1C(=O)c2cc3ccccc3n2CC1(C)C(=O)NCCC(C)C (stereo not drawn) | i
O=C(C1CC2(CCNCC2)CN1)N1CCC(c2nc3ccccc3[nH]2)CC1 (stereo not drawn) | i
CCOc1c(CN(C)C(=O)Cn2cccc(OC)c2=O)cccc1OC | + | MTase-Glo counter=-6.2%
O=C(NCCCN1CCc2ccccc2C1)C1CCc2ncc(-c3ccc(F)cc3)n2C1 (stereo not drawn) | + | MTase-Glo counter=-1.6%
CCC(C)NC(=O)c1ccc2c(=O)n(C)c3nn(CC(=O)NCc4ccccc4)c(=O)n3c2c1 (stereo not drawn) | i
CC(C)CCn1c(=O)c2ccccc2n2c(SCC(=O)Nc3ccc(F)cc3)nnc12 | i
CC(=O)c1ccc(O[C@@H]2O[C@H](CO[C@@H]3OC[C@@H](O)[C@H](O)[C@H]3O)[C@@H](O)[C@H](O)[C@H]2O)cc1 | i
Cc1ccc(CNC(=O)C2(C)Cn3cnc(C(=O)NCc4cccc(C)c4)c3C(=O)N2C2CC2)cc1 (stereo not drawn) | i
O=C1COc2ccc(-c3cccc(O)c3)nc2CN1Cc1ccc(C(F)(F)F)cc1 | + | MTase-Glo counter=1.9%[85.7 µM]
O=C(NCc1cccc(F)c1)c1nc2c(o1)CCN(CC1CCCC1)CC2 | + | MTase-Glo counter=-1.7%[85.7 µM]
C[C@@H]1CC[C@]2(C(=O)O)CC[C@]3(C)C(=CCC4[C@@]5(C)C[C@@H](O)[C@H](O)[C@@](C)(CO)C5CC[C@]43C)C2[C@H]1C (stereo partly drawn) | i
SMILES | Methyltransferases | others
Cn1cc(-c2cc3c(ccn3Cc3ccncc3)c(N3CCOCC3)n2)cn1 | + | MTase-Glo counter=-3.4%[85.7 µM]
O=C(NCc1ccc2c(c1)OCO2)c1sc(=S)n2c1[nH]c(=O)c1cc3c(cc12)OCO3 | i
Cc1ccc(NC(=O)N2CCN(c3nc(N)nc4sc(-c5cccnc5)nc34)CC2)cc1 | i
Cc1cc(-c2cc(OC(=O)c3ccccc3)ccc2Cl)cc2nnc(Nc3ccc(OCCN4CCCC4)cc3)nc12 | i
CC1CCCCC1NC(=O)C1(C)Cn2c(cc3sccc32)C(=O)N1Cc1cccc(F)c1 (stereo not drawn) | i
Cc1ccccc1CN1C(=O)c2ccc(-c3ccco3)n2CC1(C)C(=O)NC1CCCC1 (stereo not drawn) | i
COc1ccc(-c2cc3n(n2)CC(C)(C(=O)NCc2ccccc2)N(c2ccccc2C)C3=O)cc1 (stereo not drawn) | i
CCCCCNc1nc2c(S(=O)(=O)c3ccc(C)cc3)nnn2c2ccccc12 | i
CC(C)CCn1c(=O)c2ccccc2n2c(SCC(=O)Nc3ccc4c(c3)OCO4)nnc12 | i
COc1cncc(Nc2ncc(-c3ccccc3OC)c3c2OCC3)c1 | + | MTase-Glo counter=-2.8%[85.7 µM]
CNC(=O)c1c(F)cccc1Nc1nc(Nc2cc3c(cc2OC)CCN3C(=O)CN(C)C)nc2[nH]ccc12 | i
COc1ccc(NC(=O)Cn2c(=O)oc3cc(S(=O)(=O)N4CCCC4)ccc32)cc1 | i
COc1ccc(-c2cc3n(n2)CC(C)(C(=O)NCc2ccccc2OC)N(CCc2ccco2)C3=O)cc1 (stereo not drawn) | i
COC(=O)CCNC(=O)N1Cc2c(sc3c2CCCC3)-n2cccc2C1c1cccc(C)c1 (stereo not drawn) | i
